Of roughly 7,900 targets only a part is listed; those with a hit were picked by preference. About 0.6% of all pairs of compound and target were hits. A number with no mark means an inactive call.
Columns and labels:
Assay in all cases: log2 fold change, soluble protein after heating vs DMSO (PISA); higher = thermal stabilisation; K562 cells, 10 uM, 30 min; active = over 0.2 and 3.5 SD of the protein, either way, in both replicates (recomputed)
[1] = compound: NC(=O)Nc1cc(-c2cccc(F)c2)sc1C(=O)N[C@H]1CCCNC1
In short: (§1)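 Aliquots of K562 cells (2×10^6 cells/mL) treated with 10 μM compound for 30 min were heated for 3 min over 48°C-58°C. After pooling and extraction in PBS with 0.5% NP-40 at 4°C, soluble protein from a 21,000xg, 90 min spin was quantified by TMTpro 16plex LC-MS/MS with channel sums equalised. Thermal stability is expressed against control samples, from duplicates, as a log2 fold change.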

[2] = compound: NC(=O)c1cnc(N[C@@H]2CCCC[C@@H]2N)nc1Nc1cccc(-n2nccn2)c1
In short: as §1

[3] = compound: NC1(c2ccc(-c3nc4ccn5c(=O)[nH]nc5c4cc3-c3ccccc3)cc2)CCC1
In short: as §1

[4] = compound: NCC(=O)Nc1ccc(-n2nc(C(F)(F)F)cc2-c2ccc3c(ccc4ccccc43)c2)cc1
In short: as §1

entinostat = compound: Nc1ccccc1NC(=O)c1ccc(CNC(=O)OCc2cccnc2)cc1 [entinostat]
In short: as §1

vorinostat = compound: O=C(CCCCCCC(=O)Nc1ccccc1)NO [vorinostat]
In short: as §1

silmitasertib = compound: O=C(O)c1ccc2c(c1)nc(Nc1cccc(Cl)c1)c1ccncc12 [silmitasertib]
In short: as §1

[5] = compound: O=C1NC(=O)C(c2cnc3ccccn23)=C1c1cn2c3c(cc(F)cc13)CN(C(=O)N1CCCCC1)CC2
In short: as §1

citarinostat = compound: O=C(CCCCCCNC(=O)c1cnc(N(c2ccccc2)c2ccccc2Cl)nc1)NO [citarinostat]
In short: as §1

[6] = compound: c1cc(OCCN2CCCCC2)cc(-c2n[nH]c3ccc(-c4nnc[nH]4)cc23)c1
In short: as §1

Chain of UniProt Q86YM7 (Q86YM7 whole entry, looked up): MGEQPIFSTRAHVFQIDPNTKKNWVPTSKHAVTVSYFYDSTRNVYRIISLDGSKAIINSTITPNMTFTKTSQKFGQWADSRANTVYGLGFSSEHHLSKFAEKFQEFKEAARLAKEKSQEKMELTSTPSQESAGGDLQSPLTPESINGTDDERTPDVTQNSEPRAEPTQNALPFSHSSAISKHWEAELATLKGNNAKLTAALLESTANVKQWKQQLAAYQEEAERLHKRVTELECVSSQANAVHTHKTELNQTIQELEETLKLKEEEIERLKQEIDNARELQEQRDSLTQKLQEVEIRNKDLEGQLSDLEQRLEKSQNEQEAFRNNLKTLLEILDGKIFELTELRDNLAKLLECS
Chain of UniProt Q8IVP5 (Q8IVP5 whole entry, looked up): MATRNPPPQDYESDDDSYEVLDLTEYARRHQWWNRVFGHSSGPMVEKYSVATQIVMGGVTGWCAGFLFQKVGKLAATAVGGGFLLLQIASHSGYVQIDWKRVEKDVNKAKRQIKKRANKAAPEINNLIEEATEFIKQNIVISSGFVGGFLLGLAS
Chain of UniProt Q9NRD1 (Q9NRD1 whole entry, looked up): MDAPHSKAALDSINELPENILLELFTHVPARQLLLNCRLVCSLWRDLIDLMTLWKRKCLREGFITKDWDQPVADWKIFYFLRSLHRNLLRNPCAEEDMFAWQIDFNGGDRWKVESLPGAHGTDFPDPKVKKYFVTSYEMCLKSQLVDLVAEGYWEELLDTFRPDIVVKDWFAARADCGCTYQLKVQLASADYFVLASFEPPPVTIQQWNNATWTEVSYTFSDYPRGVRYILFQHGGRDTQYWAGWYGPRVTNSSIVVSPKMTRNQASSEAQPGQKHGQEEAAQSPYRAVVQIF
Chain of UniProt O76003 (O76003 whole entry, looked up): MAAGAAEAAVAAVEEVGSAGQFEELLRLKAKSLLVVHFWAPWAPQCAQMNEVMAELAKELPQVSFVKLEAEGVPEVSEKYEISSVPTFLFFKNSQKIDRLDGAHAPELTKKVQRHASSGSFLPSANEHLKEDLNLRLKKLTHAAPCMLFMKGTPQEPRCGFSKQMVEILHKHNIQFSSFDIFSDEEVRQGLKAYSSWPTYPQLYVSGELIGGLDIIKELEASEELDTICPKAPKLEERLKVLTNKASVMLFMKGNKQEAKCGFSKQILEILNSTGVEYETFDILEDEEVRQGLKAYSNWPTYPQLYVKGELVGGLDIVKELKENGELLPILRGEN
Chain of UniProt Q8N2G8 (Q8N2G8 whole entry, looked up): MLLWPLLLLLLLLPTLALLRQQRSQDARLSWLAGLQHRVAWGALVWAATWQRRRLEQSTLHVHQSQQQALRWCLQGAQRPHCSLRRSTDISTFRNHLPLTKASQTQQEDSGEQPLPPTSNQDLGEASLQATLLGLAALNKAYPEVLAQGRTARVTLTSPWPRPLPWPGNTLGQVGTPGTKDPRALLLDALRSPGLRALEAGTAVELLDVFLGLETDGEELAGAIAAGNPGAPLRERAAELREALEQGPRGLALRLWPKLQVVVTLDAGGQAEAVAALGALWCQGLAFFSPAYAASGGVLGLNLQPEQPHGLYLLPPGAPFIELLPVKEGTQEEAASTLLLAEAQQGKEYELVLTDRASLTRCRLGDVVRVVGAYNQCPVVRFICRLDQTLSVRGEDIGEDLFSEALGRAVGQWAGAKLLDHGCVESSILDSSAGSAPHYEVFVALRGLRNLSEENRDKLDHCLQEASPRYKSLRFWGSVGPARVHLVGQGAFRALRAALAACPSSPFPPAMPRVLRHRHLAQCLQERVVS
Chain of UniProt P04066 (P04066 whole entry, looked up): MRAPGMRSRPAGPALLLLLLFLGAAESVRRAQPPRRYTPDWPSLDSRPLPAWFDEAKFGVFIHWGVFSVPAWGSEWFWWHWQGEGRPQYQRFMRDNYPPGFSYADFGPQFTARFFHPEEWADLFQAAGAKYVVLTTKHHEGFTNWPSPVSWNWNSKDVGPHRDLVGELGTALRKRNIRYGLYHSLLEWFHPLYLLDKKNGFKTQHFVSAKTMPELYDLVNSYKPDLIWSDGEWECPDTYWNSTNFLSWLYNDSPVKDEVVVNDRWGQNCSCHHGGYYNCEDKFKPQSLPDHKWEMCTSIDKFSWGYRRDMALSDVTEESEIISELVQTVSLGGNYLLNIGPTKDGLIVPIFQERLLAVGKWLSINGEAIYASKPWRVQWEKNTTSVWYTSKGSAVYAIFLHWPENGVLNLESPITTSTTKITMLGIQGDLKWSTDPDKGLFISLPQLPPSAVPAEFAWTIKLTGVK
Chain of UniProt P15104 (P15104 whole entry, looked up): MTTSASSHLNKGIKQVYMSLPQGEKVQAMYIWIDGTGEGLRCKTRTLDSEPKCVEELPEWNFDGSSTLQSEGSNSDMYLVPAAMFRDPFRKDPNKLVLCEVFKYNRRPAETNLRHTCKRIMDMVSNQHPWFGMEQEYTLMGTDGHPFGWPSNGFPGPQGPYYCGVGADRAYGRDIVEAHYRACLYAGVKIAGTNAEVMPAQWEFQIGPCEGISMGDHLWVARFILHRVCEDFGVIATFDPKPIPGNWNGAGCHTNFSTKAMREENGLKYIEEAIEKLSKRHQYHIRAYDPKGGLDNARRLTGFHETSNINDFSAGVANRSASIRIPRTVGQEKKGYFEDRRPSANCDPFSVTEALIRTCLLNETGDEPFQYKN
Chain of UniProt Q96JB3 (Q96JB3 whole entry, looked up): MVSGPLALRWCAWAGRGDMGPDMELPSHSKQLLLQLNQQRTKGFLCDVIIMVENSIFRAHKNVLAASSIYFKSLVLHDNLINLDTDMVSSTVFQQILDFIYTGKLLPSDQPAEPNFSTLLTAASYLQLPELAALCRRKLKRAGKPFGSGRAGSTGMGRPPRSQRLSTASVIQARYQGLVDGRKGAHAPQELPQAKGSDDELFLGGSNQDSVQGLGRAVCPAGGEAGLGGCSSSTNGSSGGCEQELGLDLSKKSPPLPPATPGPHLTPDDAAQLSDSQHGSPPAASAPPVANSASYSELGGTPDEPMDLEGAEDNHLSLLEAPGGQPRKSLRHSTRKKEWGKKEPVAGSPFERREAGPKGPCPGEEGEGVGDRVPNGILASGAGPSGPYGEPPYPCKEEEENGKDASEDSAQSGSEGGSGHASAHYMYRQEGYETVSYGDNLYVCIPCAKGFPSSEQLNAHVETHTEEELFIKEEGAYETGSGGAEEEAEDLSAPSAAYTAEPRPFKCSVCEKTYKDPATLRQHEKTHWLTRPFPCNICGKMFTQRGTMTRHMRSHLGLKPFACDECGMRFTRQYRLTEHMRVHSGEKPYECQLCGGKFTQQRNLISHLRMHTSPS
Chain of UniProt Q96HJ9 (Q96HJ9 whole entry, looked up): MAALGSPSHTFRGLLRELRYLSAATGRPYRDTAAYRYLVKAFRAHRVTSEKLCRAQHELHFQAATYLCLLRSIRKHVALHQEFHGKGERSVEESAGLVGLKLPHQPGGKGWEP
Chain of UniProt O60725 (O60725 whole entry, looked up): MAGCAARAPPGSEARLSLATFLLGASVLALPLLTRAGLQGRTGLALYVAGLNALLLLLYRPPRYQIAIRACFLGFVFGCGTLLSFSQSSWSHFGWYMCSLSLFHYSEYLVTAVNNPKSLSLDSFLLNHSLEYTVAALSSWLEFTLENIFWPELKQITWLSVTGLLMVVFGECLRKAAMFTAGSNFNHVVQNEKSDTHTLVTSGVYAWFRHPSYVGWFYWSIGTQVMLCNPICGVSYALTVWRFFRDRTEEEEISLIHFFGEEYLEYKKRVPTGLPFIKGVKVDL
Chain of UniProt Q14956 (Q14956 whole entry, looked up): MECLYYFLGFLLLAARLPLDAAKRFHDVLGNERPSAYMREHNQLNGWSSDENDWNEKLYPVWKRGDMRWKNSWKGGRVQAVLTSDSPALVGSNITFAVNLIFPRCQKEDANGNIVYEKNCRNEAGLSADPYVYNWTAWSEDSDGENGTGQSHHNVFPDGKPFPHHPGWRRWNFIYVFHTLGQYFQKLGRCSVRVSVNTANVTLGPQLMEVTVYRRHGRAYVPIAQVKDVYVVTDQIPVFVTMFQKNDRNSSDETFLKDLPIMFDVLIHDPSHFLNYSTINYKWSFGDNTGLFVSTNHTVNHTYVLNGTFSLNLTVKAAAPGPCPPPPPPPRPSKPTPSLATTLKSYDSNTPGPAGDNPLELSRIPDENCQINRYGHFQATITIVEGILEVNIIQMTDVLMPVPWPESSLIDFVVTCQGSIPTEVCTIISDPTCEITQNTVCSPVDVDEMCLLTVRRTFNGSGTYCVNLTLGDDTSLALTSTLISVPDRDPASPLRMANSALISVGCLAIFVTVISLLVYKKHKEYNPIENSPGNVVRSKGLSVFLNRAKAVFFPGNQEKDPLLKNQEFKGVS
Chain of UniProt Q96SL8 (Q96SL8 whole entry, looked up): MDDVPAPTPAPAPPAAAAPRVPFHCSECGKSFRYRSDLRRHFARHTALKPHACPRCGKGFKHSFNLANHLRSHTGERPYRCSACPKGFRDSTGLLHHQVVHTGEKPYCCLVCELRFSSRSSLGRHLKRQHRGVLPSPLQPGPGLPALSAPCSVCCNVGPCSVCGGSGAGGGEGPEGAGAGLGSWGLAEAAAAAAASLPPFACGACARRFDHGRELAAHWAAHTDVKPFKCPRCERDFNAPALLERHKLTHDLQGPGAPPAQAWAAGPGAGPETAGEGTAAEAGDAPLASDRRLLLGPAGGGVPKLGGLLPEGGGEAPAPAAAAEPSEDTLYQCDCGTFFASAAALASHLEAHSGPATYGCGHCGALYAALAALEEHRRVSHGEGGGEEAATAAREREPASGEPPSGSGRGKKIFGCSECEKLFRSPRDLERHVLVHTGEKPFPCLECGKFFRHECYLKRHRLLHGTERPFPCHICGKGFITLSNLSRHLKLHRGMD
Chain of UniProt Q00403 (Q00403 whole entry, looked up): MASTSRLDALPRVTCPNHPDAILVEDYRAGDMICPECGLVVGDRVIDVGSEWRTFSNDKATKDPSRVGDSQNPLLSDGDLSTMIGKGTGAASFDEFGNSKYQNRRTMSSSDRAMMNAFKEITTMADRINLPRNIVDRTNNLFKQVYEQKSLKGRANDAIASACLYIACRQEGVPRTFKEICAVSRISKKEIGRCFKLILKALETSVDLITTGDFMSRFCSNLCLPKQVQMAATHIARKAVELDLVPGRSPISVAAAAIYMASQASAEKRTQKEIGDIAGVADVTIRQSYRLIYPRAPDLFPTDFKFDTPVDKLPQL

Row | Target | log2 fold change [1] | log2 fold change [2] | log2 fold change [3] | log2 fold change [4] | log2 fold change (entinostat) | log2 fold change (vorinostat) | log2 fold change (silmitasertib) | log2 fold change [5] | log2 fold change (citarinostat) | log2 fold change [6]
1 | GPD1 (UniProt P21695) | 0.067 | 0 | 0.059 | -0.067 | -0.068 | -0.035 | -0.16 | -0.157 | – | –
2 | FNTB (UniProt P49356) | -0.024 | 0.09 | 0.162 | -0.035 | -0.079 | -0.038 | -0.019 | 0.048 | 0.054 | 0.002
3 | GTF3C5 isoform 3 (UniProt Q9Y5Q8) | -0.028 | 0.211 | -0.054 | -0.051 | 0.046 | 0.072 | -0.034 | 0.042 | -0.074 | 0.013
4 | GTF2E2 (UniProt P29084) | -0.097 | -0.052 | -0.048 | -0.048 | 0.025 | 0.093 | 0.085 | 0.054 | 0.093 | -0.067
5 | HOMER1 (UniProt Q86YM7) | 0.058 | 0.007 | -0.014 | 0.032 | 0.049 | 0.059 | 0.119 | 0.013 | 0.013 | 0.024
6 | GTF2B (UniProt Q00403) | -0.009 | -0.08 | -0.172 | -0.056 | 0.047 | 0.211 | 0.005 | -0.156 | 0.037 | 0.022
7 | GYS1 (UniProt P13807) | -0.05 | -0.027 | 0.05 | 0.091 | -0.077 | -0.125 | 0.05 | -0.002 | -0.103 | -0.301
8 | IGF2BP2 (UniProt Q9Y6M1) | 0.014 | -0.051 | 0.237 | 0.045 | 0.015 | 0.128 | 0.16 | 0.155 | -0.178 | -0.208
9 | GTPBP6 (UniProt O43824) | -0.052 | -0.066 | 0.017 | -0.003 | -0.019 | -0.1 | -0.115 | 0.086 | 0.093 | -0.011
10 | GHDC (UniProt Q8N2G8) | -0.021 | 0.013 | 0.005 | -0.018 | 0.004 | -0.023 | 0.001 | -0.045 | 0.045 | -0.03
11 | FMC1 (UniProt Q96HJ9) | 0.01 | -0.044 | -0.011 | 0.013 | -0.042 | -0.054 | 0.006 | -0.012 | 0.044 | -0.053
12 | HNRNPF (UniProt P52597) | -0.015 | 0.014 | -0.11 | -0.027 | 0.137 | 0.154 | 0.074 | -0.104 | 0.07 | -0.048
13 | FCHO1 (UniProt O14526) | -0.001 | -0.21 | -0.119 | 0.054 | -0.032 | – | -0.24 | -0.102 | -0.086 | 0.302
14 | GOPC (UniProt Q9HD26) | -0.055 | -0.011 | 0.15 | -0.002 | -0.092 | -0.038 | 0.029 | 0.265 | – | –
15 | HNRNPH2 (UniProt P55795) | -0.073 | -0.03 | -0.124 | -0.077 | 0.016 | 0.114 | 0.031 | -0.007 | 0.06 | -0.086
16 | GDE1 (UniProt Q9NZC3) | -0.001 | 0.058 | 0.094 | -0.01 | -0.065 | – | -0.086 | -0.008 | 0.024 | 0.032

Row | Target | log2 fold change [1] | log2 fold change [2] | log2 fold change [3] | log2 fold change [4] | log2 fold change (entinostat) | log2 fold change (vorinostat) | log2 fold change (silmitasertib) | log2 fold change [5] | log2 fold change (citarinostat) | log2 fold change [6]
17 | GLUL (UniProt P15104) | 0.059 | -0.104 | 0.061 | 0.018 | -0.009 | 0.04 | 0.032 | -0.012 | -0.024 | -0.087
18 | HIC2 (UniProt Q96JB3) | -0.071 | -0.06 | 0.016 | 0.101 | -0.027 | -0.027 | 0.098 | 0.121 | -0.019 | -0.233
19 | FUCA1 (UniProt P04066) | 0.028 | -0.028 | -0.519 (active) | -0.03 | 0.014 | 0.015 | 0.019 | -0.043 | 0.096 | -0.372 (active)
20 | GPAT4 (UniProt Q86UL3) | -0.031 | 0.002 | -0.012 | -0.028 | -0.107 | -0.017 | -0.005 | -0.077 | 0.004 | -0.068
21 | GLRX3 (UniProt O76003) | 0 | -0.057 | -0.066 | -0.042 | 0.022 | -0.013 | 0.034 | -0.094 | 0.014 | -0.024
22 | HSPA8 (UniProt P11142) | -0.006 | 0.011 | 0.018 | 0.012 | -0.009 | -0.01 | -0.015 | 0.003 | -0.026 | -0.034
23 | FBXO6 (UniProt Q9NRD1) | -0.009 | 0.034 | 0.366 (active) | 0.028 | 0.013 | 0.074 | 0.012 | -0.017 | 0.075 | 0.026
24 | GLIPR2 (UniProt Q9H4G4) | -0.038 | -0.058 | -0.101 | -0.071 | 0.058 | 0.032 | 0.112 | -0.017 | -0.029 | -0.037
25 | FMR1 (UniProt Q06787) | 0.086 | – | 0.836 (active) | – | -0.106 | -0.137 | 0.058 | – | 0.101 | -0.146
26 | FCF1 (UniProt Q9Y324) | 0.244 | – | 0.097 | 0.36 | 0 | -0.045 | 0.099 | 0.349 | -0.137 | -0.375
27 | ICMT (UniProt O60725) | 0.031 | -0.153 | -0.233 | -0.079 | 0.007 | – | 0.022 | -0.013 | -0.034 | -0.016
28 | GPNMB (UniProt Q14956) | – | – | – | – | – | – | – | -0.015 | -0.125 | 0.727
29 | HS1BP3 (UniProt Q53T59) | -0.059 | -0.075 | – | 0.027 | -0.05 | – | – | -0.016 | 0.115 | 0.108
30 | HDAC1 (UniProt Q13547) | -0.015 | 0.128 | -0.017 | 0.006 | – | 1.79 (active) | 0.06 | -0.03 | 1.52 (active) | 0.003
31 | FIZ1 (UniProt Q96SL8) | 0.026 | – | 0.097 | 0.061 | -0.257 | 0.044 | -0.103 | 0.06 | -0.12 | 0.041
32 | FUNDC1 (UniProt Q8IVP5) | -0.058 | – | -0.104 | – | 0.01 | – | 0.055 | – | – | –

Source: the supplement of paper PMC10849652
